Measurements published in publication PMC4336329 (PLoS ONE, 2015).
About 14,000 (4.5%) of roughly 310,000 compounds showed an effect of 50% or more. Effects have a minus sign here. What follows is part of a selection rich in strong results, with near analogues and random picks from the rest.

target: human ether-à-go-go-related gene (hERG) potassium channel (human, UniProt Q12809); experiment: primary screen, population patch clamp on CHO cells stably expressing hERG; higher = less effect of the substance
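Also: peak tail current of the secondary pulse compared with the same well before compound.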

Chain of human ether-à-go-go-related gene (hERG) potassium channel (Q12809 whole entry, looked up): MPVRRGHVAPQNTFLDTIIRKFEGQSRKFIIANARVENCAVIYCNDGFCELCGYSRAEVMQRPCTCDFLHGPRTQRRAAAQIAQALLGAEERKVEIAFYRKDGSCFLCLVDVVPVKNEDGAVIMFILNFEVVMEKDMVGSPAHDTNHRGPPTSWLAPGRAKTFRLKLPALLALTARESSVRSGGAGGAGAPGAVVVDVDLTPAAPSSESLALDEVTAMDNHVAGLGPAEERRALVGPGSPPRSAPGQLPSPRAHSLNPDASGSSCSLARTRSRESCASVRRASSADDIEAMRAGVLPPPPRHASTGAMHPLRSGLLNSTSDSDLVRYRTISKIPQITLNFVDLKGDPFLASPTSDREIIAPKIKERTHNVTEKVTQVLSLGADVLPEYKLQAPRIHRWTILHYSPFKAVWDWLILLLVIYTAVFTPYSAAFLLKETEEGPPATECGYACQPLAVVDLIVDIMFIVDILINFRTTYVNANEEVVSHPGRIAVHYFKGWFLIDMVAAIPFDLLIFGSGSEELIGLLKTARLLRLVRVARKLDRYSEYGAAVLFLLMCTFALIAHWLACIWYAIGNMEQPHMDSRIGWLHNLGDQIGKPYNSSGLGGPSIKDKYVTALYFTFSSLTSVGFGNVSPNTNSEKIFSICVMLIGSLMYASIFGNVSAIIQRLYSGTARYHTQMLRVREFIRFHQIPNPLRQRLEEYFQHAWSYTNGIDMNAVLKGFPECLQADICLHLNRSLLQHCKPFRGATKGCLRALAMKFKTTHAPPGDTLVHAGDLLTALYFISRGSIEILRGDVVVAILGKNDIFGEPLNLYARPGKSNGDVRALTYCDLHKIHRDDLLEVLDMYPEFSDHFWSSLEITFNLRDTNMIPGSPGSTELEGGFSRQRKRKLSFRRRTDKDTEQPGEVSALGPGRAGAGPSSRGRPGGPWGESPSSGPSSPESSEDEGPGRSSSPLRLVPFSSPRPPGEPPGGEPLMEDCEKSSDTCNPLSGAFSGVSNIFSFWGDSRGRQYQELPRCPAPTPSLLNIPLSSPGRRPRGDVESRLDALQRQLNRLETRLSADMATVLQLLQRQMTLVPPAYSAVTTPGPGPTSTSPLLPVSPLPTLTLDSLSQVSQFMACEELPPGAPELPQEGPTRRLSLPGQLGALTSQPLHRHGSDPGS

Structure (SMILES) | hERG current change (%, negative = inhibition) at 10uM [%]
Cc1cccc(C(=O)Oc2ccc(/C=N/NC(=O)c3ccc(O)cc3)cc2)c1 | 28.6
Cc1ccc2c(c1)C1CN(C)CCC1N2C(=S)Nc1ccc(Cl)cc1Cl (stereo not shown) | -34.2
CN(C)/C=N/c1c(C(=O)NCc2ccccc2)nnn1Cc1ccccc1 | -12.2
CCN(CC)CCN(C(=O)c1ccccc1OC)c1nc2ccc(F)cc2s1.Cl | -68.3
CCC1(CC)NC(=O)N(CC(=O)OC(C)C(=O)Nc2ccc(Cl)cn2)C1=O (stereo not shown) | -51.7
COc1ccc(C(=O)NC(C)CCc2ccccc2)c(O)c1 (stereo not shown) | -55.5
O=[N+]([O-])c1ccc(Sc2cccc3cccnc23)c([N+](=O)[O-])c1 | 16.6
COc1ccc2cc3cc(C(=O)NCCCN4CCOCC4)oc3nc2c1 | -5.55
Cc1ccc(C(=O)N2CCN=C2SCc2ccc([N+](=O)[O-])cc2)cc1 | -70.5
CCCN(CC(=O)Nc1ccccc1C)C(=O)Cc1c(C)nc2ccccc2c1C | -77.4
Nn1c(SCC(=O)NCC2CCCO2)nnc1-c1ccc(OC(F)F)cc1 (stereo not shown) | -68.5
O=C(CNC(=O)c1cc2c(n(-c3ccccc3)c1=O)CCCC2=O)c1ccccc1 | -38.5
COc1ccc(S(=O)(=O)N(CC(=O)NC2CC2)c2ccc(C)cc2)cc1 | -0.125
O=c1c2ccccc2nc(/C=C/c2ccc([N+](=O)[O-])cc2)n1CCCO | -57.4
COc1cccc(C(=O)NC2CC3CCCC(C2)N3CC(=O)Nc2ccccc2C(F)(F)F)c1 (stereo not shown) | 15.8
Cc1ccc(Nc2nnc(SCC(=O)Nc3ncc(S(=O)(=O)c4ccc([N+](=O)[O-])cc4)s3)s2)cc1 | -14.5
O=C(NCCCN1CCOCC1)c1cc(-c2ccc(F)cc2)nc2ccccc12 | -27.5
COc1ccc(NC(C)=[N+](C)CCNS(=O)(=O)c2ccc(Cl)cc2)cc1.[I-] | -70.2
CC(C)NCC(O)COc1c(F)cc(Br)cc1F.Cl (stereo not shown) | -4.33
Cc1nc2ccccc2c(=O)n1-c1ccc(Cl)cc1Cl | -0.324
O=C1NC(=O)/C(=C\c2ccc(Sc3ccc(Cl)cc3)o2)N1 | 2.37
OCc1ccccc1SSc1ccccc1CO | 14.5

Structure (SMILES) | hERG current change (%, negative = inhibition) at 10uM [%]
Cc1ccc2c(CN3CC(C)CC(C)C3)cc(=O)oc2c1 (stereo not shown) | -2.89
N#CCCN1CCN(C(=S)c2ccc(-c3ccc(Cl)c(Cl)c3)o2)CC1 | -14.1
CN(C)/C=C/C(=O)c1ccc2noc(-c3ccccc3)c2c1 | -62.6
NC(=O)CNC(=O)C1CCN(S(=O)(=O)c2ccc(-n3cnnn3)cc2)CC1 | -41.4
CCOC(=O)Cn1c(=N)n(CCOc2ccc(OC)cc2)c2ccccc21.Cl | -56.4
O=C(NCCOc1cccc2cccnc12)c1cccs1 | -12.8
COc1ccc(-n2c(-c3ccc(Br)cc3)c[n+]3c2CCC3)cc1.[Br-] | -56
CN1CCN(c2nc3c(c(=O)[nH]c(=O)n3C)n2CCSc2nnnn2-c2ccccc2)CC1 | -17
O=C(O)c1ccccc1NS(=O)(=O)c1cccc2nsnc12 | 18.3
COc1ccccc1NC(=O)CSc1nnc(Cc2cccs2)n1C | 5.99
CN(CC1CCCN(CCc2ccc(F)cc2)C1)C(=O)CCC(N)=O (stereo not shown) | -23.9
CN(CC(=O)Nc1ccccc1Cl)C(=O)COC(=O)C1CC1 | -2.87
COCCn1c(CN2CCN(c3cccc(Cl)c3)CC2)nc2c1c(=O)n(C)c(=O)n2C | -53.9
O=C(c1ccccc1CCc1ccccc1)N1CCCC1 | 9.12
COc1ccc(CCNC(=O)c2cnccn2)cc1 | 10.8
O=C(CC1C(=O)NCCN1Cc1ccc(-c2ccccc2)cc1)NCCOc1cccnc1 (stereo not shown) | -25.9
CCC(=O)N1CCN(c2ccccc2NC(=O)COc2cccc(C)c2)CC1 | -38.2
COc1ccc(NC(=O)CSc2nccn2Cc2ccccc2)cc1 | -4.86
CC(C)(C)[C@H]1C=C(C(=O)NCc2ccccc2)O[C@@H](OCc2ccc(CO)cc2)C1 | -12.9
Cc1ccc(N2C(=O)CC(Sc3cccs3)C2=O)cc1 (stereo not shown) | 12
O=C(NCc1ccccn1)c1ccc(Cl)c(S(=O)(=O)N2CCOCC2)c1 | -4.89
COC(=O)C(Cc1ccccc1)OS(N)(=O)=O (stereo not shown) | 16.1

Structure (SMILES) | hERG current change (%, negative = inhibition) at 10uM [%]
COc1ccc(CN2C(=O)CCC2(C)C(=O)NC2CCCCCC2)cc1 (stereo not shown) | -13.8
CN1CCN(CCC(=O)N2c3ccccc3Sc3ccc(Cl)cc32)CC1 | -48.9
Cc1nnc(SCC(=O)NCc2cccs2)n1-c1ccccc1 | 1.68
O=C(NCCO)c1nc(NCCO)c2ccccc2n1 | 10.3
CCN(CC)CCCN(Cc1cc2cc(OC)ccc2[nH]c1=O)C(=O)Nc1ccc(F)cc1 | -69.9
CC1(C)CC(=O)C2=C(C1)Oc1ncn(CCCO)c(=N)c1C2c1ccccc1 (stereo not shown) | -29
CN1CCN(c2ccccc2NC(=O)C(Cc2ccccc2)n2cccc2)CC1 (stereo not shown) | -65.6
CCOC(=O)c1c(C)oc2ccc(NS(=O)(=O)c3cccs3)cc12 | 6.47
O=C(O)/C=C/C(=O)NNC(=O)c1ccccc1Br | 2.8
CCCCN=C(NNc1ccc(Br)cc1)C(=O)OCC | 3.69
Cc1oc(-c2cccc(Cl)c2)nc1CS(=O)(=O)CC(=O)NCCN1CCCC1 | -0.675
CCN(Cc1nc2cc(Cl)ccc2c(=O)[nH]1)C(=O)c1cccc(NC(=O)c2cccs2)c1 | -24.7
CC(NC(=O)c1cc(S(=O)(=O)N2CCCC2)cn1C)c1ccccc1 (stereo not shown) | -0.137
CN1CCN(c2ccc([N+](=O)[O-])c(Sc3nc4ccccc4[nH]3)c2)CC1 | -19.7
CN1N=C(C(=O)N2CCc3c([nH]c4ccccc34)C2c2c(F)cccc2Cl)CCC1=O (stereo not shown) | -97.3
Cc1cc(=O)oc2cc(OCC(=O)Nc3ccccc3C(N)=O)c(Cl)cc12 | 18.5
COc1ccc(N2CCN(C(CNC(=O)c3cccc(Cl)c3)c3cccnc3)CC2)cc1 (stereo not shown) | -38.7
CSc1nnc(-c2ccc(Cl)cc2Cl)o1 | 1.62
Cn1cc(CN2CCC(C(=O)N3CCCC3)CC2)c(-c2ccccc2F)n1 | -4.8
CCCCc1nc(S(=O)(=O)c2ccc(Cl)cc2)c(N2CCOCC2)o1 | -69.6
CCOC(=O)C1CCCc2c1[nH]c1c(C(=O)O)cccc21 (stereo not shown) | 13.3
O=C(CNC(=O)c1cccc(F)c1)OCC(=O)N1CCCc2ccccc21 | -0.321

Structure (SMILES) | hERG current change (%, negative = inhibition) at 10uM [%]
Cc1ccc(OCC(=O)Nc2oc(-c3ccccc3)c(-c3ccccc3)c2C#N)cc1 | 17.7
CC(=O)N1N=C(c2ccc(Cl)cc2)CC1c1ccc([N+](=O)[O-])cc1 (stereo not shown) | 11.8
Cc1ccc2c(c1)C1CN(C)CCC1N2C(=S)NC(=O)c1ccc(Cl)cc1Cl (stereo not shown) | -71
Cc1ccc(-c2nnc(SCC(=O)Nc3ccccc3F)o2)cc1 | 6.53
CCOc1cc(CN2CCN(Cc3ccc(C)o3)C(CCO)C2)ccc1OC (stereo not shown) | -3.33
CN(C)C=O.Oc1cccc2c(NC(=S)Nc3ccc(OC(F)F)cc3)cccc12 | -49.5
NC(=O)CC(NC(=O)Cc1ccc(Cl)cc1)c1ccc(NC2CCN(Cc3ccccc3)CC2)c([N+](=O)[O-])c1 (stereo not shown) | -18.5
CCN(CC)S(=O)(=O)c1ccc(NC(=O)C2CCCO2)cc1 (stereo not shown) | 6.96
CCOC(=O)CNC(=O)CSc1nnc(-c2ccco2)n1Cc1ccco1 | 10.4
O=C(NC1CCSc2ccccc21)c1ccc([N+](=O)[O-])cc1 (stereo not shown) | -40.3
CCCOc1ccc(-c2nc(N3CCN(CC)CC3)c3ccccc3n2)cc1 | -17.3
C(=NCCCN1CCOCC1)c1ccc2c(c1)OCO2 | 15.7
COCCCNc1cc(C)nc2ccccc12.Cl | -40.3
CC(C)C(=O)c1cn(Cc2ccccc2C#N)c2ccccc12 | -10.8
CCOC(=O)C1CCCN(Cc2nc(N)nc(Nc3ccc(OC)cc3)n2)C1 (stereo not shown) | -75.6
CCn1nc(C)c(Br)c1-c1nc(-c2cccc(C)c2)no1 | 19.1
COc1ccc(NC(=O)Nc2cc(C)ccc2F)cc1 | 0.822
O=C(NCCc1c[nH]c2ccccc12)C1Cc2ccccc2CN1C(=O)c1ccco1 (stereo not shown) | -71.6
CCn1c2ccccc2c2nnc(SCCN3CCCCC3)nc21 | -39.1
